Source: PubChem BioAssay (NCI)
The panel holds about 83,000 compounds, 20% with a hit somewhere; the sample as a whole holds those more often.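 Growth was measured after 48 h exposure to one concentration of compound in 96-well plates. Values under 10 count as active.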 Unmarked numbers belong to inactive results. Activity calls are given as the source filed them.

Legend:
Assay in all cases: NCI-60 one-dose screen, 48 h (100 = growth as untreated, 0 = no growth, -100 = all killed)
Settings in all cases: 10 µM
SR leukemia = test system: SR leukemia
OVCAR-8 ovarian = test system: OVCAR-8 ovarian
OVCAR-5 ovarian = test system: OVCAR-5 ovarian
OVCAR-4 ovarian = test system: OVCAR-4 ovarian
SK-OV-3 ovarian = test system: SK-OV-3 ovarian
IGROV1 ovarian = test system: IGROV1 ovarian
OVCAR-3 ovarian = test system: OVCAR-3 ovarian
HS 578T breast = test system: HS 578T breast
NCI/ADR-RES ovarian = test system: NCI/ADR-RES ovarian
T-47D breast = test system: T-47D breast
BT-549 breast = test system: BT-549 breast
MDA-MB-435 melanoma = test system: MDA-MB-435 melanoma
SW-620 colon = test system: SW-620 colon
MCF7 breast = test system: MCF7 breast
HCT-116 colon = test system: HCT-116 colon
HCC-2998 colon = test system: HCC-2998 colon
KM12 colon = test system: KM12 colon
MDA-MB-468 breast = test system: MDA-MB-468 breast
RPMI-8226 leukemia = test system: RPMI-8226 leukemia

SMILES | growth (SR leukemia) | growth (OVCAR-8 ovarian) | growth (OVCAR-5 ovarian) | growth (OVCAR-4 ovarian) | growth (SK-OV-3 ovarian) [%] | growth (IGROV1 ovarian) | growth (OVCAR-3 ovarian) | growth (HS 578T breast) | growth (NCI/ADR-RES ovarian) | growth (T-47D breast) | growth (BT-549 breast) | growth (MDA-MB-435 melanoma) | growth (SW-620 colon) | growth (MCF7 breast) | growth (HCT-116 colon) | growth (HCC-2998 colon) | growth (KM12 colon) | growth (MDA-MB-468 breast) | growth (RPMI-8226 leukemia)
O=C(Nc1ccc(Cl)c(C(F)(F)F)c1)c1cncc(C#Cc2cnc3ccc(N4CCOCC4)nn23)c1 | 2.44% (active) | 3.66% (active) | 19.4% | 13.6% | 10.7 | -14.1% (active) | 13.6% | -25.3% (active) | -5.95% (active) | 1.27% (active) | -14.9% (active) | 19.3% | 19.4% | -13.3% (active) | -26.7% (active) | -13.3% (active) | -21.5% (active) | -30.8% (active) | –
COc1ccc(C(=O)/C=C/c2cc(F)cc(C(F)(F)F)c2)cc1S(N)(=O)=O | 3.04% (active) | -44.1% (active) | – | -98% (active) | 42.1 | -53.6% (active) | -95.3% (active) | -25.7% (active) | 5.77% (active) | 6.93% (active) | -73% (active) | -56.2% (active) | -90.6% (active) | -90.6% (active) | -55% (active) | -89.6% (active) | -82.4% (active) | -93.2% (active) | 2.99% (active)
COc1ccc(/C=C/C(=O)c2ccc(NC(=O)CN3C(=O)NC(C)(c4ccccc4)C3=O)cc2)cc1 (stereo not given) | 61.6% | 93.3% | 102% | 78.3% | 106 | 90.3% | 78.2% | 81.3% | 102% | 38.6% | 71.6% | 16.7% | 88.8% | 4.86% (active) | 12.8% | 102% | 49.3% | 49.4% | –
COc1cc(/C=C/C(=O)c2ccc(C(F)(F)F)cc2)ccc1Oc1nc(Nc2ccc(F)cc2)nc(N(C)C)n1 | 30.4% | 85% | 92.7% | 69.8% | 103 | 91.4% | – | 91.6% | 66.7% | 44.6% | – | 80.1% | 50.2% | 30.8% | 7.06% (active) | 97.9% | 87.8% | 66.4% | 13.5%
COc1ccc(-c2cc(C(=O)N=Nc3c(O)[nH]c4ccccc34)c3ccccc3n2)cc1 | 22.8% | -28.6% (active) | 18.2% | -36.7% (active) | 80.9 | -62.5% (active) | -93.2% (active) | 31.1% | -14.4% (active) | 12.1% | 72.9% | 0.986% (active) | -30.2% (active) | -49.6% (active) | -43.3% (active) | -16.4% (active) | -11.1% (active) | -31.7% (active) | –
CN1C(=O)N(C)C2SC(N/N=C/c3ccc(F)cc3)=NC21 (stereo not given) | 11.7% | 66.8% | 77.9% | 77.2% | 61.8 | 46% | -41.9% (active) | 33.5% | 13% | 37.9% | 9.3% (active) | -28.8% (active) | 30.1% | 21.6% | 24.9% | 69.8% | 28.2% | -12.3% (active) | –
Nc1nc2c(F)c(F)c(F)c(F)c2s1 | 86.5% | 99.7% | – | 104% | 99.5 | 101% | – | 100% | 104% | 91.3% | 105% | 101% | 106% | 93.7% | 113% | 116% | 99.9% | 97.9% | 108%
CC1(c2ccccc2)NC(=O)N(CC(=O)Nc2ccc(C(=O)/C=C/c3ccccc3)cc2)C1=O (stereo not given) | 14.4% | 65.1% | 89.2% | 60.9% | 121 | 61.7% | 37.7% | 71.5% | 87.5% | 18.3% | 36% | -23% (active) | 32.4% | -19.6% (active) | -65% (active) | -15.6% (active) | -73% (active) | – | –
COc1cc(/C=C/C(=O)c2ccc(NC(=O)CN3C(=O)NC(C)(c4ccccc4)C3=O)cc2)cc(OC)c1OC (stereo not given) | 5.93% (active) | 10.4% | 34.6% | 32.9% | 112 | 26.7% | -6.99% (active) | 39.3% | 102% | 33.9% | 10.9% | 7.31% (active) | 8.07% (active) | 2.86% (active) | -69.7% (active) | 10% | -6.47% (active) | -23.1% (active) | –
COc1ccc(-c2c(N)c(=O)n(C)c3ccccc23)cc1 | 36.3% | 73.9% | – | 56.5% | 100 | 46.5% | 51.5% | 66.9% | 58.5% | 57.2% | 43% | 59.2% | 65.5% | 24.8% | 37.5% | 81.5% | 64.5% | – | 25.1%
Cc1ccc2nc(-c3ccc(-c4nnc(SCC(=O)Nc5ccc(Cl)cc5)o4)cc3)[nH]c2c1 | 21.8% | -11.8% (active) | – | 4.47% (active) | 79.3 | 37.8% | 24% | 40.5% | 23.2% | 65.1% | 65.9% | 49.1% | 3.49% (active) | -16.1% (active) | 9.37% (active) | 67.5% | 50.8% | 46.8% | 43.2%
COc1ccc2[nH]c(=O)c(CSc3ccc(Nc4nccc(-c5ccc(Cl)cc5)n4)cc3)cc2c1 | 90.9% | 70.3% | – | 94.8% | 119 | 105% | – | 63.8% | 73.7% | 78.6% | 104% | 111% | 105% | 84.5% | 78.9% | 115% | 102% | 97.9% | 81.3%
CC1(c2ccccc2)NC(=O)N(CC(=O)Nc2ccc(C(=O)/C=C/c3ccc(Br)cc3)cc2)C1=O (stereo not given) | 15.5% | 41.3% | 76% | 43.3% | 94.3 | 61.6% | 27.4% | 53.4% | 79.8% | 14.3% | 25.4% | -44% (active) | 32.7% | -42.6% (active) | -69.7% (active) | 10.5% | -27.8% (active) | -8.76% (active) | –
COc1ccc(C(=O)/C=C/c2cc(C(F)(F)F)cc(C(F)(F)F)c2)cc1S(N)(=O)=O | 5.52% (active) | -29.8% (active) | – | -80% (active) | 20 | -69% (active) | -88.6% (active) | -12.8% (active) | -34% (active) | -59.8% (active) | -65.8% (active) | -69.2% (active) | -58% (active) | -72.5% (active) | -59.1% (active) | -98.3% (active) | -75.4% (active) | -95.2% (active) | 3.03% (active)
Cc1ccn2c(C(=O)c3ccc(Br)cc3)cc(-c3cc(-c4ccc(N(C)C)cc4)c(C#N)c(N)n3)c2c1 | 64.3% | 38.2% | 66% | 63.3% | 93.8 | 76.6% | 50.2% | 70.2% | 72% | 50.5% | 61.9% | 65% | 41.5% | 46.2% | 36.2% | 64.6% | 62.4% | -15% (active) | –
Cc1ccc(/C(CSc2nnc(-c3c[nH]c4ccccc34)n2-c2ccccc2)=N/O)cc1 | 9.79% (active) | -27.8% (active) | -48.9% (active) | -87.2% (active) | 11.5 | -62.4% (active) | 14.7% | -53.5% (active) | -68.4% (active) | -47.3% (active) | -75.5% (active) | -100% (active) | -80.4% (active) | -55% (active) | 2.62% (active) | -41.9% (active) | 50.2% | -88.8% (active) | –
CCOP(=O)(OCC)O[C@H]1CCC(=O)[C@@H]2[C@H]1[C@H]1C[C@@H]3[C@@]4(C)CCCC(C)(C(=O)OC)[C@@H]4CC[C@@]23C=C1C(C)C (stereo not given in full) | 37.5% | 55.5% | – | 49.5% | 54 | 72.1% | 67.7% | 59.5% | 44.3% | 42.1% | 54.9% | – | 56.1% | 33.2% | 32.8% | 58.9% | 50.9% | 7.96% (active) | 21.9%
